Shown is part of a subset that was picked to be rich in hits.
Pf Dd2 inh – inhibitors of Plasmodium falciparum Dd2 growth | hit rate 4.3% among 120,000 | P. falciparum Dd2 growth, SYBR Green, 72 h | Potency, µM (highest dose often 28.9 µM), usual class: inhibitors; active = well fitted inhibition curve with a large enough effect; note: nearly all actives have a fitted effect of over 65% in size
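Infected erythrocytes (Dd2, 0.3% parasitemia, 2.5% hematocrit final) are added to compound in RPMI-1640/Albumax II medium, grown 72 h at 37C in low oxygen, then lysed with saponin/Triton-X containing SYBR Green and read by fluorescence.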
A number is an active result; . = inactive.

SMILES	Pf Dd2 inh
CC(C)c1noc(C2CCCN(C(=O)Cc3cccc(F)c3)CCC(=O)NCC2)n1 (stereo not given)	.
Cc1ccc(-n2nc3n(c2=O)CCN([S+](=O)([O-])c2c(C)noc2C)C3)cc1	.
COc1cc(C2c3c(-c4ccccc4O)n[nH]c3C(=O)N2Cc2ccncc2)cc(OC)c1OC (stereo not given)	.
COc1cccc([S+](=O)([O-])N2CCNc3cnc(Nc4cccnc4)nc3C2)c1	.
CC1=NOC2(CCN(Cc3ccc(C(F)(F)F)cc3)C2)C1 (stereo not given)	.
CCn1ncc(CN2CCCCCCN(C)C(=O)[C@@H]3CCC[C@@H]32)c1C	.
CO[C@H]1C(=O)N(C(C)C)[C@H]1C1CCN(Cc2cccc(C#N)c2)CC1	10µM
CC(=O)N1CCCN(S(=O)(=O)c2ccccc2)CCC(=O)NCC1	.
COc1cc(=O)n2c(c1C(=O)Nc1ccccc1)CCCC2	.
Cc1ccc(/C=C/c2onc(C)c2S(=O)(=O)N2CCC(C(=O)N3CCN(c4ccccc4F)CC3)CC2)cc1	6.31µM
O=C(NCc1cc2n(n1)CCCNC2)C1Cc2ccccc2S(=O)(=O)N1 (stereo not given)	.
COCCOC1CCN(C(=O)NCCc2ccccc2)CC1	.
COC(=O)C1=C(C)N=C2SC=C(CC(=O)NCc3cccc(F)c3)N2C1c1ccccc1OC (stereo not given)	.
CC(C)CNC(=O)CN1CN(c2ccccc2)C2(CCN(C(=O)NC3CCCCC3)CC2)C1=O	1.6µM
COCC1CN(C(C)=O)CC12CCN(S(=O)(=O)c1ccc(F)cc1)CC2 (stereo not given)	.
O=C(Nc1ccc(F)cc1)c1csc2c1CCCCC2	.
COc1ccc(CCNC(=O)CCCn2c(=O)c3ccccc3n(CC(=O)Nc3cccc(C)c3)c2=O)cc1OC	10µM
COc1ccc(-c2nc3c(c(=O)[nH]2)CCN(C(=O)NCC2CCCO2)C3)cc1 (stereo not given)	.
O=C1c2cnc(-c3ccc(F)cc3)nc2OCCN1Cc1ccc(F)cc1F	.
C[C@@H]1CN(C(=O)c2ccc(F)cc2F)CC[C@@]1(O)C1CCOCC1	.
Cc1ccc(C(=O)NCc2cccnc2Oc2ccccc2)cn1	.
Cc1ccn2c(Nc3ccc4c(c3)OCCO4)c(-c3ccc(Cl)s3)nc2c1	.
COc1ccc(-c2nc(C)nc3c2CCN(Cc2ccnn2C)CC3)cc1	.
Cc1cc(C)cc(C(=O)NC2CCN(c3cc(-c4ccccc4)[nH]n3)C2)c1 (stereo not given)	.
Cn1cnc(C(=O)N2CCCN(S(=O)(=O)c3ccccc3)CCC(=O)NCC2)c1	.
SMILES	Pf Dd2 inh
CNC(=O)[C@@H]1CN(C(=O)c2ccc(Cl)cc2)C[C@H]1CO	.
COc1ccc(Nc2cnc3ccc(-c4ccc(F)cc4)nn23)cc1OC	2.8µM
Cc1noc(C)c1CCC(=O)NCc1cc2n(n1)CCN(C(=O)N(C)C)C2	.
Cc1ccc(C)c(S(=O)(=O)c2nnn3c2nc(N2CCOCC2)c2ccccc23)c1	.
CNC(=O)[C@@H](c1ccccc1)N1CCC[C@H]1C(=O)NCc1ccncc1	.
C=CCN1CCN(C(=O)[C@@H]2Cc3c[nH]c4cccc(c34)[C@H](CC(C)C)N2)CC1	11µM
COc1cccc(C(=O)N2C[C@@H](COc3ccccc3)[C@H](C(N)=O)C2)c1	.
CN1C(=O)c2cccn2CC1CNC(=O)Cc1c[nH]c2ccccc12 (stereo not given)	.
O=C(NC1CCCCC1)C1CN(S(=O)(=O)c2cc(F)cc(F)c2)CC12CCOCC2 (stereo not given)	.
COc1ccc(CN2CCC3(CC2)NCc2ccccc2NC3=O)cc1	.
COc1ccc(C(=O)NC[C@H]2O[C@H](Cc3cc(COc4ccccc4)on3)CC[C@@H]2O)cc1	.
Cc1cc(S(=O)(=O)N[C@@H]2CCOC[C@H]2OCc2cscn2)n(C)n1	.
CN1C(=O)C2(c3ccccc31)N(c1ccc(F)c(Cl)c1)C(=O)CS2(=O)=O (stereo not given)	.
COc1ccc(-c2cc(N3CCN(C(=O)c4ccccc4C)CC3)n[nH]2)cc1	.
C=Cc1ccc(CSc2nc(-c3ccccc3Cl)nc3c2Cc2c(CO)cnc(C)c2O3)cc1	6.3µM
O=C(CC[C@H]1NC(=O)c2ccccc2NC1=O)Nc1n[nH]c(CCc2ccccc2)n1	.
O=c1c2oc3ccccc3c2n(Cc2cccc(C(F)(F)F)c2)c(=O)n1Cc1ccc2c(c1)OCO2	7.9µM
Cc1ccc(-c2nc(C)c(C(=O)Nc3ccc4c(c3)C(=O)N3CCC[C@H]3C(=O)N4)s2)cc1	.
COCCn1ncc(N2CCCC(CC(=O)N(C)CCc3ccccn3)C2)cc1=O (stereo not given)	.
CCc1nccn1CCNC(=O)C1CCN(C(=O)C2CCC2)CC1	.
Cc1ccc(S(=O)(=O)N2CCCC(Cn3cnc4cccnc43)C2)cc1C (stereo not given)	.
Oc1ccccc1CN1CCOC[C@H]1c1ncc(-c2cccc(Cl)c2)[nH]1	3.2µM
CC(C)CN1CCN(C(=O)c2ccc3c(c2)C(O)CCCCCN3C)CC1 (stereo not given)	.
COc1cccc(CN2C(=O)C3(SCC(=O)N3c3ccc(C(C)C)cc3)c3ccccc32)c1 (stereo not given)	.
COc1ccc(-c2nc3c(c(=O)[nH]2)CCN(S(=O)(=O)C2CC2)C3)cc1	.
SMILES	Pf Dd2 inh
COCCO[C@H]1C(=O)N(C2CCN(C(=O)C3CCOCC3)CC2)[C@H]1c1ccncc1	.
COc1ccc(CC(=O)NC(C)C(=O)N2CCN(c3ccccn3)CC2)cc1 (stereo not given)	.
Cc1noc(C)c1S(=O)(=O)N1CCCC(Cc2nncn2CC2CC2)C1 (stereo not given)	.
CCOc1ccc(C(=O)Nc2c(C(=O)c3ccccc3)oc3ccccc23)cc1	.
Cc1ccc(Cc2nc3ccccc3nc2SCC(=O)N2CCC(C)CC2)cc1	10µM
COc1cc(CN2CCC(C)(C#N)CC2)ccc1OCC(O)CN1CCOCC1 (stereo not given)	.
CC(=O)NCC(=O)N1CCCC2(CN[S+](=O)([O-])c3cccnc3O2)C1 (stereo not given)	.
CCOC(=O)CCNC(=O)N1[C@@H]2CC[C@H]1CC(NC(=O)c1ccc(F)cc1)C2 (stereo not given in full)	.
Cc1ccc(-n2c(C3CCN(C(=O)Cc4ccc(Cl)cc4)CC3)n[nH]c2=O)cc1	12.6µM
Cc1nn(-c2ccccc2)c(C)c1[C@@H]1C=C[C@@H](NCc2ccc(F)cc2)C1	5µM
CCOc1ccc(C(=O)N2CCc3cc(OC)c(OC)cc3C2COc2ccc3c(C)cc(=O)oc3c2)cc1OCC (stereo not given)	3.2µM
O=C(CCN1CCCCO1)N1CCCC(N2CCN(c3ccccc3)CC2)C1 (stereo not given)	.
COc1cc(/C=C(\C#N)c2nc3ccc(C)cc3[nH]2)ccc1OCc1ccc(C)cc1	2.82µM
CNC(=O)c1cc(-c2ccccc2F)cc2c1OCCN2Cc1cccnc1	.
Cn1ccnc1C(=O)N1CCCN(C(=O)C2CC2)c2ccccc21	.
Cc1cccc(NC(=O)Cc2csc(COc3cccc(C)c3)n2)c1	.
O=C(c1ccccc1F)N1CCCC(c2noc(COc3ccccc3)n2)C1 (stereo not given)	.
CC(=O)NC1CCN(c2nc(-c3cccnc3)nc3c2cnn3C)C1 (stereo not given)	.
Cc1cc(Cl)ccc1OCCN1CCN(C(=O)[C@H]2CCC[C@H](O)C2)CC1	.
CCOC(=O)c1ccc(Nc2nc3nonc3nc2Nc2cccc(C)c2C)cc1	1.1µM
Fc1ccc2oc([C@H]3CCN(CC4CCCCC4)C3)nc2c1	.
CCO[C@H]1CN(C(=O)Cc2c(C)nn(-c3ccccc3)c2C)C[C@@H]1O	.
O=C(O)c1cccnc1OC1CCNCC1	.
CCOc1ccc(NC(=O)c2c(NCc3cccnc3)sc3c2CCC(C)C3)cc1 (stereo not given)	.
Cn1cc(CN2C[C@H](C(=O)Nc3nccs3)C[C@@H]2c2cccc(C(F)(F)F)c2)cn1	.
COc1ccc([C@H]2C[C@@H](O)[C@@H](O)[C@@H]2NC(=O)Cc2ccc(Cl)cc2)cc1	.

Source: PubChem BioAssay
